The nature of test [1]: Nuclear factor erythroid 2-related factor 2/antioxidant responsive element (Nrf2/ARE) small molecule agonists: qHTS cell viability counter screen in human keratinocytes (AID 1919968; active = well fitted curve in the direction sought with a large enough effect in the repeat runs; an effect the other way counts as inactive or inconclusive; also: nearly all actives have a fitted effect of over 55% in size; also: potency is read from the fitted curve at half-maximal effect). In a few lines: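 Viability counter-screen: KeratinoSens reporter cells, DMSO-delivered compounds, 23 h at 37 C, CellTiter-Fluor fluorescence.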
The target of test [2] is KiSS-1 receptor (Homo sapiens) (UniProt Q969F8). The test can be described thus: Human kisspeptin (KISS1R) small molecule agonists, calcium flux assay in KISS1R-HEK293 cells (AID 1920064; active = well fitted curve in the direction sought with a large enough effect in the repeat runs; an effect the other way counts as inactive or inconclusive). Put shortly:
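Intracellular calcium mobilization in KISS1R-HEK293 cells was recorded by fluorescence (Ex/Em 480/540) for 3 min following compound addition to cells pre-loaded 1 h with calcium dye.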

The nature of test [3]: G protein-coupled receptor (GPCR) small molecule agonists, calcium flux assay: HEK293 wild type cell line counter screen (AID 1920065). Put shortly: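 In this agonist-mode screen, ATP is the positive control and DMSO the vehicle. Cells grow 18 h before a 1 h dye incubation at 37 C; signal is taken at Ex/Em 480/540 over 3 min.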
On the technique in general: Calcium assays in cells follow changes in intracellular calcium, usually with a dye or a luminescent sensor.

The nature of test [4]: p53 small molecule agonists, cell-based qHTS assay with human liver microsomes (AID 1963577). Put shortly:
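p53RE-bla cells, 4,000/well, compound added after 5 h, with human liver microsomes 0.5 mg/mL and NADPH 0.5 mg/mL final; 16 h at 37 C, then LiveBLAzer 2 h RT, fluorescence.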

The nature of test [5]: p53 small molecule agonists, cell-based qHTS assay with rat liver microsomes (AID 1963578). In a few lines: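 p53RE-bla cells, 4,000/well, pre-incubated 5 h, then given compounds plus rat liver microsomes (0.5 mg/mL final) and NADPH (0.5 mg/mL final). Incubation 16 h at 37 C; beta-lactamase reporter read by LiveBLAzer fluorescence after 2 h at room temperature.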
Background: qHTS replaces the single test concentration by a dilution series.

Test [6] is described as follows: p53 small molecule agonists, cell-based qHTS assay with human liver microsomes: qHTS cell viability counter screen (AID 1963579). Also: nearly all actives have a fitted effect of over 45% in size. Also: potency is read from the fitted curve at half-maximal effect. Put shortly: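 p53RE-bla cells, 4,000/well, dosed 5 hours after plating, with human liver microsomes (0.5 mg/mL final) plus NADPH (0.5 mg/mL final), 16 hours at 37 C. Viability read as CellTiter-Glo luminescence after 30 min at room temperature.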

A short description of test [7]: p53 small molecule agonists, cell-based qHTS assay with rat liver microsomes: qHTS cell viability counter screen (AID 1963580). Also: nearly all actives have a fitted effect of over 45% in size. In a few lines: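 In HCT-116 cells carrying a p53 response element-bla reporter, compounds were metabolically activated in situ by rat liver microsomes with NADPH over 16 h. Cell ATP content then served as the cytotoxicity measure.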
Test [8] in a line: p53 small molecule agonists, cell-based qHTS assay: qHTS cell viability counter screen (AID 1963581). Also: nearly all actives have a fitted effect of over 45% in size. Also: potency is read from the fitted curve at half-maximal effect. Put shortly: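 Compounds are pinned onto HCT-116 p53RE-bla cells and left 16 h at 37 C. Following the reporter FRET read, ATP is quantified by CellTiter-Glo luminescence after 30 min at room temperature.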
The nature of test [9]: p53 small molecule agonists, cell-based qHTS assay (AID 1963582; active = well fitted activation curve with a large enough effect in the signal ratio in the repeat runs, not every such curve was filed as active; the % refers to the signal ratio). Put shortly: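 Agonist activity was scored from beta-lactamase FRET fluorescence in p53RE-bla cells treated 16 h at 37 C with compounds in DMSO, substrate incubation being 2 h at room temperature.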
A short description of test [10]: cAMP Responsive Elements (CRE) small molecule agonists, cell-based qHTS assay (AID 1963590). Put shortly:
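FRET-based beta-lactamase readout (LiveBLAzer B/G, 2 h RT) quantified CRE activation in HEK 293T CRE-bla cells after 3 h treatment with DMSO-dissolved compounds.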

Test [11] is described as follows: cAMP Responsive Elements (CRE) small molecule antagonists, cell-based qHTS assay (AID 1963591; active = well fitted inhibition curve with a large enough effect in the signal ratio in the repeat runs, not every such curve was filed as active; the % refers to the signal ratio). In a few lines: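 qHTS in CRE-bla HEK 293T cells: compound in DMSO, then 0.25 uM NKH477 (final), 3 h at 37 °C/5% CO2; beta-lactamase FRET read-out after 2 h substrate incubation.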
The target of test [12] is Beta-2 adrenergic receptor (Homo sapiens) (UniProt P07550). The test can be described thus: Adrenergic beta2 receptor (ADRB2) small molecule antagonists, cell-based qHTS assay (AID 1963592). Also: series mostly up to about 92 µM; nearly all actives have a fitted effect of over 50% in size. Put shortly: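 Cells (CHO, stable ADRB2 overexpression) incubated 18-20hr at 37C; compounds added from DMSO; agonist mix (1nM isoproterenol, 100uM IBMX, 25uM Ro-20-1724) added; 0.5hr RT; d2-cAMP and anti-cAMP-cryptate added; 1hr RT; 665/615 nm read.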
Beta-2 adrenergic receptor (Homo sapiens), sequence (P07550 whole entry, looked up): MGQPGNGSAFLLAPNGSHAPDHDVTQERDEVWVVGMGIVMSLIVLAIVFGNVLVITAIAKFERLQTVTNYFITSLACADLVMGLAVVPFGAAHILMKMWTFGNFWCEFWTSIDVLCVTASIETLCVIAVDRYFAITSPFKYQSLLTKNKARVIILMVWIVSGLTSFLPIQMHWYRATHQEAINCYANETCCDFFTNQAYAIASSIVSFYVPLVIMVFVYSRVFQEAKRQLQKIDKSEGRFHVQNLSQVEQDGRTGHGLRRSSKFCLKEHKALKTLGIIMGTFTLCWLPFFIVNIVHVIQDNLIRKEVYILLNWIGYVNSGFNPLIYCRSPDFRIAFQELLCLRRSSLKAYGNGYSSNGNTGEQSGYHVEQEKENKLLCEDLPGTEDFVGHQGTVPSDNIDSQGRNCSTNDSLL

Test [13] has as its target D(2) dopamine receptor (Homo sapiens) (UniProt P14416). In words: Dopamine D2 receptor (DRD2) small molecule agonists, cell-based qHTS assay (AID 1963594). Also: nearly all actives have a fitted effect of over 35% in size. In a few lines:
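HEK293 cells stably expressing DRD2 were cultured 24 h at 37 C, then given Ro20-1724 (0.1 mM final) and compounds for 10 min at room temperature. NKH477 (200nM) was then added for 30 min. cAMP was read by HTRF.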

For test [14] the target is unchanged. In words: Dopamine D2 receptor (DRD2) small molecule antagonists, cell-based qHTS assay (AID 1963595; active = well fitted inhibition curve with a large enough effect in the signal ratio in the repeat runs, with a control signal flat; the % refers to the signal ratio; also: potency is read from the fitted curve at half-maximal effect). Put shortly: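 DRD2-HEK293; 0.1 mM Ro20-1724; cpd 10 min RT; NKH477 200 nM + quinpirole 12 nM, 30 min RT; HTRF cAMP (cAMP-d2/anti-cAMP cryptate), 665/620 nm ratio after 1 h.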
In test [15] the target is Gonadotropin-releasing hormone receptor (Homo sapiens) (UniProt P30968). In words: Human gonadotropin-releasing hormone receptor (GnRHR) small molecule agonists, calcium flux assay in GnRHR-HEK293 cells (AID 1920063). Also: nearly all actives have a fitted effect of over 35% in size. In a few lines: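 Tox21-format agonist screen using human GnRHR-expressing HEK293 cells and a fluorescent calcium dye; kinetic 3-min fluorescence reading after compound addition, 15-point concentration series run in triplicate.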
Gonadotropin-releasing hormone receptor (Homo sapiens), sequence (P30968 whole entry, looked up): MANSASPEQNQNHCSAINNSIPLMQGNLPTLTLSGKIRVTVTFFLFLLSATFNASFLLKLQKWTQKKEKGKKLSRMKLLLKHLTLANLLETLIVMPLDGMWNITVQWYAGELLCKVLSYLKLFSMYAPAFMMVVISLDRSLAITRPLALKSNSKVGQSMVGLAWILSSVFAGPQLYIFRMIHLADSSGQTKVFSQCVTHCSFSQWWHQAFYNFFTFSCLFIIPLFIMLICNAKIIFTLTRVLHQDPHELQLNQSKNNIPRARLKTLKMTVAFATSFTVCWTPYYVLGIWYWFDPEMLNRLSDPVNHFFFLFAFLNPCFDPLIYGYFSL

The target of test [16] is 5-hydroxytryptamine receptor 2A (Homo sapiens) (UniProt P28223). The test can be described thus: 5-hydroxytryptamine receptor 2A (HTR2A) small molecule antagonists, cell-based qHTS assay (AID 1963586). Also: nearly all actives have a fitted effect of over 45% in size. Also: potency is read from the fitted curve at half-maximal effect. In a few lines:
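Antagonist-mode intracellular calcium assay: DOI (4 nM) added after 5 min compound pre-incubation at room temperature to dye-loaded HTR2A-CHO cells. Fluorescence followed for 3 min, sampled every second.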

For test [17] the target is unchanged. The test can be described thus: 5-hydroxytryptamine receptor 2A (HTR2A) small molecule agonists, cell-based qHTS assay (AID 1963587). Also: nearly all actives have a fitted effect of over 30% in size. Also: potency is read from the fitted curve at half-maximal effect. In a few lines: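 HTR2A-CHO cells, plated 18 h at 37 C/5% CO2, dye-loaded 1 h at 37 C; compounds in DMSO added by pin tool (agonist mode). Intracellular calcium flux read as kinetic fluorescence on FDSS over 2 min at 1 s intervals.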

Test [18] has as its target Muscarinic acetylcholine receptor M1 (Homo sapiens) (UniProt P11229). The test can be described thus: Cholinergic receptor muscarinic 1 (CHRM1) small molecule antagonists, cell-based qHTS assay (AID 1963588). Also: nearly all actives have a fitted effect of over 40% in size. Also: potency is read from the fitted curve at half-maximal effect. In a few lines:
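CHRM1-CHO calcium-flux assay, antagonist mode. Cells were seeded 18 h, dye-loaded 1 h at 37 C and given compound for 5 min at RT, then acetylcholine was added at 50nM. FDSS fluorescence was read 3 min; 15 concentrations, three runs.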

Test [19] shares this target. In words: Cholinergic receptor muscarinic 1 (CHRM1) small molecule agonists, cell-based qHTS assay (AID 1963589). Also: nearly all actives have a fitted effect of over 35% in size. Put shortly: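 Stable CHRM1-CHO cells (human receptor) were incubated 18 h, dye-loaded for 1 h at 37 C and exposed to test compounds for agonist activity, with calcium-dependent fluorescence followed kinetically.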
The target in test [20] is Beta-2 adrenergic receptor (Homo sapiens) (UniProt P07550). The test can be described thus: Adrenergic beta2 receptor (ADRB2) small molecule agonists, cell-based qHTS assay (AID 1963593).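 Also: CHO cells stably overexpressing human ADRB2.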 In a few lines: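 CHO cells stably over-expressing ADRB2 were plated overnight at 37C, then dosed with compounds plus a stimulation mix containing 100uM IBMX and 25uM Ro-20-1724 for 0.5hr at room temperature. cAMP was measured by HTRF competition, 1hr.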

Values joined by “and” are separate entries in the source; they are usually repeats but may differ in a detail not shown here. Equal values may be shown once. Results filed as inconclusive are left out. Some structures have more than one record in an assay (separate samples or runs), and their calls can disagree. Active and inactive are the calls of the source. Unless noted, calls follow the shape of the full dose curve.

Muscarinic acetylcholine receptor M1 (Homo sapiens), sequence (P11229 whole entry, looked up): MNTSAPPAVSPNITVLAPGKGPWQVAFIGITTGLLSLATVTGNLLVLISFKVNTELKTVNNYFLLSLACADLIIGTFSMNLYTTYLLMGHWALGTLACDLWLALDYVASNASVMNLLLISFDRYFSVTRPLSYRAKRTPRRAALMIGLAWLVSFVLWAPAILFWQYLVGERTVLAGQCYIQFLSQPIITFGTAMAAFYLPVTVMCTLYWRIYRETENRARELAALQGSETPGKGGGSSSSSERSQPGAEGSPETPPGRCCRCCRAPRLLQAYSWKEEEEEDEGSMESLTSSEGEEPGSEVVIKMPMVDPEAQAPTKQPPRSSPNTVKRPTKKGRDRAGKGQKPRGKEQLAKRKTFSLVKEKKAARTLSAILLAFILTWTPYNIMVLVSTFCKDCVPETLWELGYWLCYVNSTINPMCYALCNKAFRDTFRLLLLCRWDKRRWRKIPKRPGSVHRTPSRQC
D(2) dopamine receptor (Homo sapiens), sequence (P14416 whole entry, looked up): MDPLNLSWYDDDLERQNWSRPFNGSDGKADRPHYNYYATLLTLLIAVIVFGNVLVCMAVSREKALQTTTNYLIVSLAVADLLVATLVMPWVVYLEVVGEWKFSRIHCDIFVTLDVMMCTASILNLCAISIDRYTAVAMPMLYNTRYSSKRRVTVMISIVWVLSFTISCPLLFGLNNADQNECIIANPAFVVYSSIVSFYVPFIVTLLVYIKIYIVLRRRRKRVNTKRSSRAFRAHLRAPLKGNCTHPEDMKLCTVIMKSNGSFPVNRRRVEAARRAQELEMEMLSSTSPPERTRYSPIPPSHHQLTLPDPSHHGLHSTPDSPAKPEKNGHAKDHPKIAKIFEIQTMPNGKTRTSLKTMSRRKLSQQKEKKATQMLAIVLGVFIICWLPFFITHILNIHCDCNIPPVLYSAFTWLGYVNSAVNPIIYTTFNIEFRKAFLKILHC
5-hydroxytryptamine receptor 2A (Homo sapiens), sequence (P28223 whole entry, looked up): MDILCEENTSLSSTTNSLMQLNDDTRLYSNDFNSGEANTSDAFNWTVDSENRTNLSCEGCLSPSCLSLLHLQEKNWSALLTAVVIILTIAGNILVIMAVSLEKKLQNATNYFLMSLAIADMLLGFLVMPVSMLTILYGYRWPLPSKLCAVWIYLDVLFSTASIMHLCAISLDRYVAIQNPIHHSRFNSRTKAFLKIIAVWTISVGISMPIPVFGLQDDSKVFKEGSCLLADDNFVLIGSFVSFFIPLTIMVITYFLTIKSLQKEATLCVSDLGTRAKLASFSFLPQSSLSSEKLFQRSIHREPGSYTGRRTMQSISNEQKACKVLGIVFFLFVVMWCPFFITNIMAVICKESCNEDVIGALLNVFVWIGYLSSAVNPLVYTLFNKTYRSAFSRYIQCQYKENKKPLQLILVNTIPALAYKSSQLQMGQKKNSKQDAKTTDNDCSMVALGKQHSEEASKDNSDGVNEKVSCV
KiSS-1 receptor (Homo sapiens), sequence (Q969F8 whole entry, looked up): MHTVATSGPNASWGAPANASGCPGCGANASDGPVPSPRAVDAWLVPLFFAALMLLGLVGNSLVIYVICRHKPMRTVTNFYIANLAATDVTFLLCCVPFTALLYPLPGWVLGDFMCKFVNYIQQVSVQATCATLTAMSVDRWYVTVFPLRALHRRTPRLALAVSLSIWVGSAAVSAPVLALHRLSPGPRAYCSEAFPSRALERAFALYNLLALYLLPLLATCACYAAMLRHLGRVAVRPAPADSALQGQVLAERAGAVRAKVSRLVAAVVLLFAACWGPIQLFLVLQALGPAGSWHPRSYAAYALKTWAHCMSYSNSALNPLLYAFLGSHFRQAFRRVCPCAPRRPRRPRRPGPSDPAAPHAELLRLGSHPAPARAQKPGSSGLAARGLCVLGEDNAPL

In the case of `Cn1c(=O)c2c(ncn2C)n(C)c1=O`, the Potency result in test [1], in [2], in test [3], in test [4], in test [5] and in test [6] was “inactive” throughout. The Potency result in test [7], in test [8], in test [9], in test [10], in [11] and in [12] was “inactive” each time. In addition, the Potency result in test [13] and in test [14] was “inactive” throughout.

As to `Cc1ccc(/C(=C\CN2CCCC2)c2ccccn2)cc1`, the Potency entry in test [1], in [15], in [2], in test [3], in test [9] and in test [16] was “inactive” throughout. The Potency entry in test [17], in test [19], in [10], in [11], in test [12] and in [20] was “inactive” in each case. Further, the Potency entry in [13] and in [14] was “inactive” throughout. For the same compound, the Potency in [18] is 1.4 µM (active) and 2.59 µM (active).

As to `CCCCCCCCCCCCCC[P+](CCCC)(CCCC)CCCC`, the Potency was 9.63 µM (active) and 24.3 µM (active) in [1]; 45.5 µM (active) and 20.4 µM (active) in [6]; 20.3 µM (active) and 25.7 µM (active) in test [8]; 14.8 µM (active) and 18.8 µM (active) in test [16]; 21.8 µM (active) and 54.9 µM (active) in test [17]; 17.1 µM (active) and 43.3 µM (active) in test [14]. Besides, the Potency result in test [15], in test [2], in test [3], in test [19], in test [12] and in test [20] was “inactive” throughout.

For `CCN(CC)CCNC(=O)c1ccc(N)cc1`, the Potency result in test [1], in test [15], in [3], in test [6], in test [7] and in test [8] was “inactive” in each case. The Potency entry in test [10], in test [11], in [12], in [20], in test [13] and in test [14] was “inactive” each time.

Regarding `CCCN[C@H]1CCc2nc(N)sc2C1`, the Potency result in test [1], in test [15], in test [2], in test [4], in [5] and in [6] was “inactive” throughout. Also, the Potency result in [7], in test [8], in test [9], in test [16], in [18] and in test [19] was “inactive” in each case. Further, the Potency entry in test [10], in [11], in [12], in [20] and in test [14] was “inactive” each time.

With `CC(CN1c2ccccc2Sc2ccccc21)N(C)C` (stereo not given), the Potency entry in test [1], in test [15], in [2], in test [4], in test [5] and in test [7] was “inactive” each time. The Potency entry in [9], in test [10], in test [11], in test [12] and in test [14] was “inactive” each time.

As for `CC1=CC(=O)NS(=O)(=O)O1`, the Potency result in test [1], in test [15], in [2], in test [3], in test [6] and in test [16] was “inactive” throughout. Also, the Potency entry in [17], in test [18], in [19], in test [10], in test [11] and in [12] was “inactive” throughout. Further, the Potency result in test [20], in test [13] and in [14] was “inactive” throughout. Moreover, in test [8], the Potency is 23 µM (active) and inactive.

`NC(=O)NNc1ccccc1`: the Potency entry in test [1], in [2], in test [3], in test [4], in [5] and in test [6] was “inactive” throughout. Moreover, the Potency result in test [8], in [9], in [16], in test [17], in test [18] and in test [19] was “inactive” in each case. The Potency entry in test [10], in test [11], in [12], in test [20], in [13] and in [14] was “inactive” throughout.

The values above are taken from PubChem BioAssay (Tox21).
